Source: PubChem BioAssay (National Center for Advancing Translational Sciences (NCATS))
Compounds with a hit are over-represented: about 7.4% of the library has one in this group of screens.
ELG1 genotox: inducers of genotoxicity in HEK293T ELG1-luciferase cells. HEK293T ELG1-luciferase reporter, luminescence, 16 h. 1.3% of 330,000 active. Potency, µM (titrated, usually from 46 µM), for inactives: top-dose activity change, positive = activation, usual class: activators; note: % of control where 0% means no effect; nearly all actives have a fitted effect of over 60% in size
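HEK293T cells expressing luciferase-tagged ELG1 were treated with compound or DMSO for 16 hr at 37°C. Luciferase activity was then read after 30 min with ONE-Glo at room temperature; rising signal flags genetic stress.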
FLuc counter: firefly luciferase modulation, counter-screen for miR-21 project. purified FLuc, Km substrates, luminescence inhibition. Potency, µM (highest dose often 57.5 µM), for the others: at the highest dose activity change, negative = inhibition, actives largely listed as inhibitors. 6.9% of 360,000 active. AID 588342;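 note: plate controls were vehicle for no effect and reference inhibitor for full effect; nearly all actives have a fitted effect of over 55% in size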
Target sequence (P08659 whole entry, looked up): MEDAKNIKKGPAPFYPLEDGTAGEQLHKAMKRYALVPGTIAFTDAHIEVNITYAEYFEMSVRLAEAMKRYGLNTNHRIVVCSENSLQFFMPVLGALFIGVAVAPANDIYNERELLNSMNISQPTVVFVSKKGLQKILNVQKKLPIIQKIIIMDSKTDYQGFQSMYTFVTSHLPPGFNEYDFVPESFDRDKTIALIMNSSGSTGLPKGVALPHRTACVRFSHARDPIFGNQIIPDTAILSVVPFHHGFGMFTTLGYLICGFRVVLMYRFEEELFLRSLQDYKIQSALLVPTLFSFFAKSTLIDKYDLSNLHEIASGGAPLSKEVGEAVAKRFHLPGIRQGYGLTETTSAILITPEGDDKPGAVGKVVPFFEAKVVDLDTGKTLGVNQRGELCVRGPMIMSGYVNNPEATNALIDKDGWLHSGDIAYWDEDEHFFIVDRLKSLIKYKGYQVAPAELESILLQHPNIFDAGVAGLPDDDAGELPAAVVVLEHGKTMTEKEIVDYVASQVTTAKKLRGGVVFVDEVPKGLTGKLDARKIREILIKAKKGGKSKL
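Purified P. pyralis luciferase (10nM final) with 10uM D-luciferin and 10uM ATP (Km levels) in 50mM Tris acetate pH 7.5, 10mM Mg acetate, 0.01% Tween-20, 0.05% BSA; qHTS 6-point titration, ~60 µM downward; luminescence read.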
Rab9 promoter act: activators of Rab9 promoter | Huh7 Rab9 promoter-luciferase reporter, luminescence, 24 h | Potency, µM (titrated, usually from 9.22 µM), for the others: top-dose activation, negative = inhibition, actives largely listed as activators | 2.8% of 320,000 active | AID 485297; note: % of control where 0% means no effect; nearly all actives have a fitted effect of over 60% in size
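Steps: seed 1500 Huh7 Rab9-luc cells per well, rest 2 h at 37 °C; add compound in DMSO; incubate 24 h; add luciferase reagent, 10 min ambient; read luminescence.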
SMN2 splice enh: SMN2 splice variant enhancement; AID 1458; Potency, µM (top dose mostly 46.1 µM), for the others: top-dose activity change, positive = activation, actives largely listed as activators; 2.8% of 210,000 active; HEK293 SMN2-luciferase splicing reporter, luminescence, 30-36 h; note: % of control where 0% means no effect; nearly all actives have a fitted effect of over 55% in size
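qHTS luciferase splicing reporter: luminescence rises when SMN2 exon 7 is included in transfected HEK293 cells. Compound exposure lasted 30-36 h at 37C, with 4.5 mM final sodium butyrate as control, followed by a ONE-Glo read.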
NPC1 prom act: NPC1 promoter activation | Potency, µM (doses to about 9.22 µM), for the others: at the highest dose activation, actives largely listed as activators | Huh7 NPC1 promoter luciferase reporter, 24 h | 2.4% of 320,000 active; note: % of control where 0% means no effect; nearly all actives have a fitted effect of over 60% in size
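Cells: Huh7 expressing luciferase under the NPC1 promoter, 1500/well. Seeded 2 h, compound added, incubated 24 h at 37 °C. Luciferase reagent, 10 min ambient, then luminescence.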
* marks the source's active call; other numbers are inactive results; ? = inconclusive; nt = not tested or not shown; [ ] = another dose, or the depositor's remark. Calls come from the whole dose curve; as a rule, active = well fitted curve in the direction sought with a large enough effect; inconclusive = small, poorly fitted or top-dose-only effect, or another doubt; inactive = no such curve, though single readings can be large; an effect the other way counts as inactive or inconclusive. Potency is the fitted concentration of half-maximal effect.

SMILES	ELG1 genotox	FLuc counter	Rab9 promoter act	SMN2 splice enh	NPC1 prom act
O=C(O)c1ccc(N/N=C/c2c(F)cccc2Cl)cc1	0.291µM*	0.301µM*	1.26µM*	nt	?
Cc1nc(NC(=O)CCc2ccccc2)sc1C	?	16.9µM*	25.5%	nt	27.2%
CC(C)Cn1c(-c2cccs2)nc2nc3ccccc3nc21	-8.1%	?	2.4%	-0.6%	-1.2%
COc1cccc(/C=C/C(=O)Nc2ccc3nc(N4CCN(C)CC4)cc(C)c3c2)c1OC	nt	?	nt	-56.3%	nt
CC(C)(C)c1ccc(OCCn2ccccc2=O)cc1	4.61µM*	5.36µM*	1.12µM*	11.2µM*	1.41µM*
O=C(NCCc1csc(-c2cccnc2)n1)c1c(F)cccc1F	-9.7%	?	0.6%	nt	-2.7%
O=C(Nc1cccc(Cl)c1)N1CCN(Cc2ccccc2)CC1	20.6µM*	15.1µM*	?	10µM*	?
O=C(Nc1cccc(F)c1)C1CCN(c2nc3ccccc3nc2C(F)(F)F)CC1	nt	-1.1%	nt	nt	nt
COc1ccccc1NC(=O)Nc1ccc(N2CCOCC2)cc1	?	16.9µM*	?	112.1%	?
O=C(NCc1cccnc1)c1ccc(S(=O)(=O)Nc2ccccc2)cc1	1.0%	-1.6%	-1.0%	nt	-0.9%
O=c1/c(=C\c2cccnc2)sc2nc3ccccc3n12	?	-16.0%[2.3 µM]	-1.8%	?	-5.4%
Cc1ccc(-c2cn3c(n2)CCCC3)cc1	0.3%	-5.8%	-6.1%	-24.9%	-11.0%
O=C(Nc1ccc2c(c1)OCO2)c1c(F)c(F)c(F)c(F)c1F	-5.3%	1.3%[2.3 µM]	14.9%	31.0%	0.7%
CN(C)S(=O)(=O)c1cccc(C(=O)Nc2cc3c(cc2C(=O)O)OCCCO3)c1	8.4%	6.01µM*	6.7%	nt	16.3%
Fc1ccc(OCc2nc3ccccc3s2)cc1	2.31µM*	2.39µM*	3.16µM*	11.2µM*	1.41µM*
CS(=O)(=O)c1ncc(Cl)c(C(=O)Nc2ccc(N3CCOCC3)cc2)n1	?	12µM*	-56.2%	25.8%	-43.3%
Cn1cccc1/C=N/n1c(-c2ccccc2)n[nH]c1=S	-0.6%	-0.8%	1.3%	-13.6%	1.0%
CCOC(=O)CN1C(=O)N[C@@H](c2cccc(C(F)(F)F)c2)[C@H](C(=O)OC)[C@H]1C	nt	nt	nt	-0.1%[9.22 µM]	nt
O=C(NCCNc1ccccc1[N+](=O)[O-])c1cc(F)c(F)cc1Cl	?	19µM*	?	nt	?
CC(NC(=O)c1cccs1)C(S)c1ccccc1 (stereo not drawn)	-5.1%	-0.1%	3.0%	nt	-2.3%
COc1ccc(NC(=O)c2ccc(Oc3ncccn3)cc2)cc1	?	16.9µM*	?	12.1%	15.5%
CNc1nnc(-c2cccc(N(C)C)c2)s1	11.2µM*	15.1µM*	?	14.1µM*	?
Nc1ccccc1-c1nc2ccccc2[nH]1	10.3µM*	12µM*	6.31µM*	?	3.98µM*
CCNC(=O)NC(=O)C(C)OC(=O)CCCSc1nc2ccccc2s1 (stereo not drawn)	-0.3%	-14.7%	-3.1%	-9.6%	0.8%
Cc1nc2cc(NC(=O)COc3ccc(C#N)cc3)ccc2n1-c1ccccc1	-3.0%	?	0.9%	20.5%	-0.3%
SMILES	ELG1 genotox	FLuc counter	Rab9 promoter act	SMN2 splice enh	NPC1 prom act
CCN1CCN(C(=O)c2ccc(CSc3ccc(C)cc3)cc2)CC1	-8.0%	-11.1%	-5.6%	-43.3%	0.8%
Cc1nc(NC(=O)c2ccccc2O)sc1C	5.8µM*	5.36µM*	3.16µM*	nt	3.98µM*
NC(=NCc1ccccc1)NC(=O)c1nc(Cl)c(N)nc1N	nt	nt	7.0%[46.1 µM]	-6.1%	?
Cc1ccc(/C=C/C(=O)Nc2ccncc2)o1	3.3%	16.9µM*	1.7%	2.0%	3.8%
O=C(/C=C/c1ccccc1)Nc1nc(-c2ccncc2)cs1	-0.6%	2.69µM*	-6.2%	-74.7%	1.2%
O=C(O)C/C(=C\c1ccccc1)C(=O)O	nt	nt	nt	-1.3%[9.22 µM]	nt
Cc1ccc(/C=N/Nc2cc(C)nc(N3CCOCC3)n2)cc1	-2.9%	2.69µM*	-1.9%	nt	-1.5%
Cc1cccn2c(=O)c(C(=O)NCCc3ccc(Cl)cc3)cnc12	nt	13.5µM*	nt	nt	nt
COc1ccc(Nc2nc(-c3c[nH]c4ccccc34)cs2)cc1	12.8%	15.1µM*	20.1%	?	23.2%
CCOc1ccccc1NC(=O)COC(=O)c1cnc(C)cn1	-1.8%	nt	-4.5%	nt	0.4%
NNC(=O)c1ccc(OCC2CC(c3ccc(Cl)cc3)=NO2)cc1 (stereo not drawn)	?	8.49µM*	-2.8%	nt	16.2%
